Screens as filed in PubChem BioAssay.
Glyco luc inh: N-linked glycosylation inhibition; D54 ERlucT glycosylation luciferase reporter, 24 h; percent of 100 nM tunicamycin response; reporter increase, % at 12.5 µM; actives 0.23% (n = 360,000);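 active means mean luciferase reporter signal, scaled so untreated is 0 and the glycosylation-blocking control 100, at or above a set limit in every replicate; inconclusive means mean reaches the limit but not every replicate does; inactive means mean below the limit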;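 further: luciferase carries N-glycosylation sites so blocking glycosylation raises the light; 0% = median of neutral control wells and 100% = median of 100 nM tunicamycin wells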
Vif imaging: HIV Vif inhibition. HEK293T cells, Vif self-association by quenched fluorescence, imaging, 24 h. inhibition, % at 7.49 µM. AID 602346. actives 0.35% (n = 340,000); in the data active means inhibition above about 50%, passing the limit was not always enough; inconclusive means no clear call, values can overlap the other calls; inactive means below about 31%
PvdQ inh: P. aeruginosa PvdQ acylase inhibition; actives 0.063% (n = 340,000); AID 488965; purified PvdQ acylase, fluorescence plate reader; inhibition, % at 10 µM; in the data active means inhibition above about 30%, passing the limit was not always enough; inconclusive means no clear call, values can overlap the other calls;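 further: 0% = vehicle neutral wells and 100% = reference inhibitor wells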
esBAF inh: blocks esBAF chromatin remodeling in mouse ES cells; Bmi1-luciferase knock-in reporter, 24 h; 100% = twice the neutral-well signal; reporter increase, % at 12.5 µM; actives 2% (n = 350,000); in the data active means activation above about 40%; inconclusive means no clear call, values can overlap the other calls;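 further: 0% = median of the plate's neutral control wells and 100% = double that signal; a rise in the Bmi1 reporter signal indicates esBAF inhibition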
Wnt bcat act: activates Wnt/beta-catenin signaling in a reporter cell assay; activator, plate reader; activation, % at 9.35 µM; actives 1.2% (n = 300,000); AID 743398; in the data active means activation above about 30%, passing the limit was not always enough; inconclusive means no clear call, values can overlap the other calls;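 further: 0% = neutral control wells and 100% = positive control wells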
MITF TRPM1 HTS: increases MITF-driven TRPM1 promoter luciferase signal | AID 588334 | activation, % at 12.5 µM | SK-MEL-5 TRPM1-promoter luciferase, 24 h; % of positive control, neutral wells = 0 | actives 0.75% (n = 300,000);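 active means mean activation of at least 80% with every replicate also reaching 80%; inconclusive means mean reaches 80% but some replicate falls short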;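 further: 0% = neutral control wells and 100% = parthenolide positive control wells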
* = called active by the depositor; u = inconclusive; x = not tested or not shown. Rows were chosen to be rich in hits. Some 2.9% of all compounds tested hit in one or more screens of this group.

SMILES	Glyco luc inh	Vif imaging	PvdQ inh	esBAF inh	Wnt bcat act	MITF TRPM1 HTS
Brc1ccc(-c2nnc(-c3ccco3)o2)cc1	-3	-6	90*	60*	x	u
CNC[C@H]1Oc2ncc(-c3ccc(OC)cc3)cc2C(=O)N([C@@H](C)CO)C[C@@H]1C	x	x	x	-9	x	x
O=C(NCCNCc1ccccc1)c1ccco1	-1	-4	1	13	-3	-7
O=C(NCCc1ccc(F)cc1)c1cccs1	-1	-4	6	65*	11	29
N#C/C(=C\c1ccc(-c2nc3ccccc3s2)o1)C(N)=O	4	-2	-1	x	44*	x
C=CCSc1nnc2c(n1)OC(c1cccnc1)Nc1ccccc1-2 (stereo not given)	2	3	4	x	54*	13
COC(=O)c1cc(=O)n(-c2ccc(F)cc2)c(=Nc2ccc(F)cc2)s1	39*	-5	-12	30	3	-23
O=C(/C=C/c1cccc([N+](=O)[O-])c1)c1ccc2c(c1)OCCO2	31*	3	14	x	-2	19
COc1cccc(C2Cc3ccccc3C(=O)O2)c1 (stereo not given)	1	-1	13	x	x	18
CCNS(=O)(=O)c1ccc2nc(NC(=O)/C=C/c3cc(OC)c(OC)c(OC)c3)sc2c1	0	-3	0	x	50*	2
Clc1ccc(SCc2cn3cccnc3n2)cc1	-1	0	-10	u	10	49
CC1CCCCC12NC(=O)N(CC(=O)NC(=O)Nc1ccc3c(c1)OCCO3)C2=O (stereo not given)	-2	-2	1	57*	3	53
COc1cc(/C=N/N2C(=O)CSC2=S)ccc1O	1	1	-9	9	x	-3
COc1ccc(CNC(=O)C[C@H]2C[C@@H]3c4cc(NC(=O)CC5CC5)ccc4O[C@@H]3[C@@H](CO)O2)cc1	x	x	x	8	x	x
Cc1ccc(Nc2n[nH]c(C)c2[N+](=O)[O-])cc1	-2	-8	-9	x	45*	96*
C[C@H](CO)N1C[C@H](C)[C@H](CN(C)C(=O)Cc2ccccc2)OCc2cn(nn2)CCCC1=O	x	x	x	3	x	x
CCC(=O)N[C@H]1C=C[C@H](CC(=O)NCCN2CCCCC2)O[C@H]1CO	x	x	x	7	x	x
COCC(=O)N1[C@@H]2c3cccc(=O)n3C[C@@H]2[C@@H](CO)[C@@H]1C(=O)NCc1ccccc1	x	x	x	1	x	x
CCCN1C[C@@H](C)[C@@H](OC)CN(C)C(=O)c2cc(NC(=O)c3cnccn3)ccc2OC[C@@H]1C	x	x	x	-2	x	x
COc1cccc(CNc2ccc(C)c(Cl)c2)c1	-4	4	-15	x	1	6
CCNC(=O)[C@H]1O[C@@H](n2cnc3c(N)nc(NCCc4ccc(CCC(=O)O)cc4)nc32)[C@H](O)[C@@H]1O	1	63*	6	-2	-3	15
O=C(N/N=C\c1cn(-c2ccccc2)nc1-c1ccccc1)c1ccc2c(c1)OCO2	4	-2	-8	44*	-2	42
O=c1[nH]c2ccccc2nc1/C=C(\O)c1cccs1	10	x	-8	x	37*	35
O=C(c1cccc(-c2nnc(-c3ccccc3)o2)c1)N1CCCCCC1	0	-11	6	33	x	65
CCS(=O)(=O)c1ccc2oc(Nc3ccccc3C)nc2c1	0	-25	-5	55*	x	u
SMILES	Glyco luc inh	Vif imaging	PvdQ inh	esBAF inh	Wnt bcat act	MITF TRPM1 HTS
Cn1c(C(=O)O)c(C=O)c2ccccc21	0	8	-3	-18	-1	-10
CCOC(=O)c1c(C=O)c2ccccc2n1CC	-1	5	-5	3	-3	-6
O=C1CCCN1CCC(=O)N1CCCC(CO)(Cc2ccccc2)C1 (stereo not given)	3	7	0	63*	32*	49
CCOC(=O)c1ccc(N2Cc3ccccc3C2)cc1O	-1	-1	63*	30	8	106*
Cc1cc(NC(=O)c2c(F)c(F)c(F)c(F)c2F)no1	-3	7	63*	-3	x	0
C[C@@H]1CCCCO[C@H](CN(C)Cc2ccc3c(c2)OCO3)[C@H](C)CN([C@H](C)CO)C(=O)c2cc(NS(=O)(=O)c3cccs3)ccc2O1	x	x	x	-1	x	x
O=C1CSC(=S)N1N=Cc1ccc(OCc2ccccc2)cc1	-3	2	x	50*	5	x
Cc1cc(C)cc(-c2nc(-c3ccncc3)no2)c1	1	14	5	u	7	67
N#Cc1nc(COc2ccccc2)oc1N1CCCCC1	-3	0	-2	60*	12	42
Cc1ccc(S(=O)(=O)Nc2ccc3c(c2)C(=O)N([C@H](C)CO)C[C@H](C)[C@H](CN(C)Cc2ccc(C(F)(F)F)cc2)OCCCC[C@H](C)O3)cc1	x	x	x	-4	x	x
Cc1ccccc1NC(=O)c1cc2ccccn2n1	-10	-1	-9	x	59*	62
CCOC(=O)c1cc2c(s1)-c1ccccc1CC2	1	0	2	57*	0	32
COc1ccc(/C=N/Nc2nc3ccccc3o2)cc1O	-14	3	4	-19	62*	-13
C[C@H](CO)N1C[C@H](C)[C@@H](CN(C)S(C)(=O)=O)Oc2ccc(NS(=O)(=O)c3cccs3)cc2CC1=O	x	x	x	0	x	x
CCCN1C[C@@H](C)[C@@H](OC)CN(C)C(=O)c2ccc(NC(=O)CC)cc2OC[C@H]1C	x	x	x	-1	x	x
Cc1ccccc1NC(=O)C1CCCN1S(=O)(=O)c1ccccc1C(F)(F)F (stereo not given)	2	-1	-18	4	50*	-3
N#C/C(=C\c1ccc(OCc2ccc(F)cc2)cc1)C(=O)Nc1cccc(C(=O)O)c1	-3	9	-7	33	51*	66
Cc1cc(C(=O)Nc2cccc3c2O[C@H](CN(C)C(=O)Nc2ccc(F)cc2)[C@H](C)CN([C@H](C)CO)C3=O)n(C)n1	x	x	x	-3	x	x
Cc1cn(-c2ccc(Br)cc2)[nH]c1=O	1	-2	8	52*	11	23
Cc1cc(NC(=O)c2cc(Cl)ccc2Cl)no1	0	-3	75*	-6	x	10
c1ccc(-c2csc(-c3ccncc3)n2)cc1	2	-2	-5	27	13	33
O=C(Nc1ccccc1)OCc1cc(-c2ccccc2Cl)on1	1	-19	2	50*	x	65
CO[C@@H]1CN(C)C(=O)c2cc(NC(=O)NC(C)C)ccc2OC[C@@H](C)N(Cc2ccc(-c3ccccn3)cc2)C[C@H]1C	x	x	x	2	x	x
O=C(Nc1nc(-c2ccccc2)cs1)c1ccco1	5	-4	4	x	43*	x
COc1cc(CNc2ccc3[nH]c(=O)[nH]c3c2)ccc1OCc1ccccc1C	-2	15	6	47*	18	71
